High-throughput results: PubChem BioAssay, Buhrlage Lab, Dana-Farber Cancer Institute and Novartis Institutes for BioMedical Research (Cambridge, Mass)
A selection: hits, their analogues and other compounds. The true share with any hit is near 3.4%.
OTUD3 inh – inhibitors of human OTUD3 deubiquitinase; purified OTUD3, Ub-rhodamine fluorescence, 2 h; inhibition, % at 25 µM; 0.7% of 47,000 active; AID 1645858, 2021
USP28 block – inhibitors of human USP28 deubiquitinase; Ubiquitin carboxyl-terminal hydrolase 28 (Homo sapiens), Q96RU2; purified USP28, Ub-rhodamine cleavage fluorescence, 30 min; inhibition, % at 25 µM; 3% of 47,000 active; AID 1645857, 2021
Target sequence (Q96RU2 whole entry, looked up): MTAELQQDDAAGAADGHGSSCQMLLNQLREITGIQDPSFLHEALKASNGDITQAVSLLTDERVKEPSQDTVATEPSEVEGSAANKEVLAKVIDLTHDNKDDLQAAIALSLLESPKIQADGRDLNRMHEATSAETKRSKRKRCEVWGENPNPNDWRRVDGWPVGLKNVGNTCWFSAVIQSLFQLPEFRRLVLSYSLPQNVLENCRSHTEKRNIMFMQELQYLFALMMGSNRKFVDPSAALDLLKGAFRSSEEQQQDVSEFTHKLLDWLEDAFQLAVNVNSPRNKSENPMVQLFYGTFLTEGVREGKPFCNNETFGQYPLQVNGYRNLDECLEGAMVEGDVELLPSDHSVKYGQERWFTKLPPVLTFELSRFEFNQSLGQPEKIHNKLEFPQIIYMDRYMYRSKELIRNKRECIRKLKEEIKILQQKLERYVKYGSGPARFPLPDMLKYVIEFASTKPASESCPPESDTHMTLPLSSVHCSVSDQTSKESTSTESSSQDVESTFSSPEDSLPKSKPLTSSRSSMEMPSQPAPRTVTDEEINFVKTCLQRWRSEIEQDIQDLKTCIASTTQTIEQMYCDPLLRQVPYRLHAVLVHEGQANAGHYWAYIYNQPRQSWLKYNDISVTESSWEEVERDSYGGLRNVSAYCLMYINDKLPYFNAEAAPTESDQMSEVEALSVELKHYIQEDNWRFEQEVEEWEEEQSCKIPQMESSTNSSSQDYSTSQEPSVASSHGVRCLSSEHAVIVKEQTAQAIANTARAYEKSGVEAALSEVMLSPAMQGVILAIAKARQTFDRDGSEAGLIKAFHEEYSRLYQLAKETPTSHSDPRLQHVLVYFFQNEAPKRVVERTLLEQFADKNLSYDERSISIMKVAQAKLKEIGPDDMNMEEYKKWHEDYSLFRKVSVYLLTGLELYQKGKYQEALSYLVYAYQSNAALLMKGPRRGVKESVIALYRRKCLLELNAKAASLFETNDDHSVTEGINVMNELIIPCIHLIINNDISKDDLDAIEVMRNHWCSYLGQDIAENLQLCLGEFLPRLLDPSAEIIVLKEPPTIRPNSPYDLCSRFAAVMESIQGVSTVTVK
Active calls of the source: *. Rule as the data show it: active = inhibition above about 30%; inactive = the rest.

How did CC1=C(c2ccccc2)S(=O)(=O)N(CC(=O)Nc2ccc(F)cc2C)C1=O do in these assays?
OTUD3 inh: 9; USP28 block: 8

What do the screens show for `O=[N+]([O-])c1ccc(NCC2COc3ccccc3O2)c(Cl)c1` (stereo unspecified)?
OTUD3 inh: 11; USP28 block: 72*

Results for CCOc1cccc(-c2noc(-c3nn(-c4ccccc4)ccc3=O)n2)c1 ?
OTUD3 inh: 40*; USP28 block: 70*

How did COc1cc(C(=O)OCc2csc(-c3ccccc3)n2)ccc1OCC(=O)Nc1ccc(F)cc1 do in these assays?
OTUD3 inh: 36*; USP28 block: -2

Results for CC(NC(=O)c1ccc(-c2nnc(-c3ccccc3)o2)cc1)c1ccc(S(C)(=O)=O)cc1 (stereo unspecified) ?
OTUD3 inh: 36*; USP28 block: 23

What do the screens show for `Cc1nc(C2COCCN2C(=O)c2cnc3ccccc3c2)cc(=O)[nH]1` (stereo unspecified)?
OTUD3 inh: -4; USP28 block: -19

How did O=C(c1ccccc1)N1CC[C@@H]2[C@H](C1)CN2C(=O)Nc1ccccc1 do in these assays?
OTUD3 inh: 3; USP28 block: -4

How did c1ccc(-c2nc(CSc3nnc(C4CC4)n3-c3ccccc3)cs2)cc1 do in these assays?
OTUD3 inh: 7; USP28 block: 2

Results for N#Cc1ccccc1COc1ncnc2scc(-c3ccccc3)c12 ?
OTUD3 inh: 0; USP28 block: 22

Results for Cn1nc(-c2nc(-c3ccccc3)no2)c2c1CCN(C(=O)C1CC1)C2 ?
OTUD3 inh: 13; USP28 block: 12

How did COc1ccc(N2CCN(C(=O)c3nnn(-c4ccc(OC)cc4)n3)CC2)cc1 do in these assays?
OTUD3 inh: 15; USP28 block: 17

What do the screens show for `Cc1ccc2c(C)nc(Nc3nc(-c4cnc(N5CCOCC5)nc4C)cc(=O)[nH]3)nc2c1`?
OTUD3 inh: 5; USP28 block: 6

What do the screens show for `COc1cccc(CNC(=O)C2CCCN(S(=O)(=O)N3CCOCC3)C2)c1` (stereo unspecified)?
OTUD3 inh: 22; USP28 block: 13

How did O=S1(=O)NC(=NCCc2ccc(Cl)cc2)c2ccccc21 do in these assays?
OTUD3 inh: 7; USP28 block: 9

What do the screens show for `CCN(CC)c1nc(NC)nc(-n2cnc(SC)n2)n1`?
OTUD3 inh: 12

How did O=C(NCc1ccccc1)C(Cc1ccccc1)NS(=O)(=O)c1ccc2c(c1)OCCO2 (stereo unspecified) do in these assays?
OTUD3 inh: 16; USP28 block: 56*

How did CCCc1cc(=O)n2[nH]c(COc3ccccc3)c(-c3ccccc3)c2n1 do in these assays?
OTUD3 inh: 13; USP28 block: 40*

What do the screens show for `O=C(CSc1n[nH]c(-c2ccncc2)n1)Nc1ccc(F)cc1`?
OTUD3 inh: -9; USP28 block: -6

Results for CC(CC(=O)OCC(=O)Nc1ccc2[nH]c(=O)[nH]c2c1)c1ccccc1 (stereo unspecified) ?
OTUD3 inh: -2; USP28 block: 31*

How did CCc1noc(-c2ccn3c(CC(=O)Nc4ccccc4C)nnc3c2)n1 do in these assays?
OTUD3 inh: 10; USP28 block: 1

What do the screens show for `COc1ccc(CNCc2c(C(=O)O)n(Cc3ccc(F)cc3Cl)c3cc(C)ccc23)cc1`?
OTUD3 inh: 13; USP28 block: 28

How did CC(=O)N1CCc2cc(CNS(=O)(=O)c3ccccc3F)ccc21 do in these assays?
OTUD3 inh: -9; USP28 block: -2

How did Cc1cccc(C(=O)Nc2cc3c4c(c2)CC(=O)N4CCC3)c1 do in these assays?
OTUD3 inh: -15; USP28 block: 37*

Results for COc1ccc(CNc2nn3c(-c4cncc(OC)c4)cnc3s2)cc1 ?
OTUD3 inh: 0; USP28 block: 48*

How did COc1ccc(OC)c(NC(=O)c2c(-c3ccccc3)nnc3ccc(C)cc23)c1 do in these assays?
OTUD3 inh: 5; USP28 block: 9

How did NS(=O)(=O)c1ccc(CCNC(=O)C2CCN(c3nc4ccccc4[nH]3)CC2)cc1 do in these assays?
OTUD3 inh: 6; USP28 block: 0

What do the screens show for `CC(C)=CCc1cc(OC2OC(CO)C(O)C(O)C2O)ccc1O` (stereo unspecified)?
OTUD3 inh: -4; USP28 block: 0

What do the screens show for `O=C(CSc1nc2scc(-c3ccco3)c2c(=O)n1-c1ccccc1)Nc1nsc(-c2ccccc2)n1`?
OTUD3 inh: 13; USP28 block: 37*

Results for Cc1ccc(CNC(=O)CCc2nnc3c(=O)n(-c4ccc(C)c(C)c4)ccn23)cc1 ?
OTUD3 inh: 27; USP28 block: 33*

Results for Cc1ccc(NC(=O)c2cnc3c(c2)c(=O)n(C)c(=O)n3C)cc1 ?
OTUD3 inh: -4; USP28 block: 0

What do the screens show for `Oc1cc(O)cc(/C=C/c2ccc(O)c(O)c2)c1`?
OTUD3 inh: 47*; USP28 block: 49*

Results for COc1ncccc1C(=O)N1C[C@H](OC)[C@H]2OCCC[C@H]21 ?
OTUD3 inh: 4; USP28 block: 3

Results for CCN(CC)c1nc(F)c2c(c1F)S(=O)(=O)CCN2Cc1ccccc1 ?
OTUD3 inh: 15; USP28 block: 16

How did COc1ccc(NC(=O)C2[C@@H]3C(=O)N(c4ccc5c(c4)OCO5)C(=O)[C@@H]3[C@H]3c4ccccc4C=CN23)cc1 (stereo partly specified) do in these assays?
OTUD3 inh: -39; USP28 block: 8

Results for Cc1ccc(S(=O)(=O)N2CCCn3nnc(CN4CCCCC4)c3C2)cc1 ?
OTUD3 inh: -4; USP28 block: -5

How did COc1cccc(NC(=O)c2nnn(-c3ccccc3)n2)c1 do in these assays?
OTUD3 inh: -2; USP28 block: 66*

How did COc1cc2c(c(OC)c1OC)-c1ccc(N3CCN(Cc4ccc5c(c4)OCO5)CC3)c(=O)cc1[C@@H](NC(C)=O)CC2 do in these assays?
OTUD3 inh: 0; USP28 block: 0

How did CCc1ccc(NC(=O)Cc2nnc3cc(-c4nc(C)no4)ccn23)cc1 do in these assays?
OTUD3 inh: 15; USP28 block: 30*

Results for COc1ccc(-n2c(N(C)C)nc3cc(C(=O)NC4CC4)sc32)cc1 ?
OTUD3 inh: -5; USP28 block: 42*

How did O=C(c1ccco1)N(Cc1ccccc1Cl)c1ccccn1 do in these assays?
OTUD3 inh: 9; USP28 block: 11

What do the screens show for `CCC1(c2ccccc2)NC(=O)N(CC(=O)Nc2cccc(C(C)=O)c2)C1=O` (stereo unspecified)?
OTUD3 inh: 0; USP28 block: 3

Results for Cc1ccc(C(=O)N2C[C@H](Oc3ccccn3)[C@H]3OCCC[C@H]32)cn1 ?
OTUD3 inh: 9; USP28 block: 12

How did Cc1ccc(CNC(=O)[C@H](C)NC(=O)N2CCn3c2nc2ccccc23)cc1 do in these assays?
OTUD3 inh: 21; USP28 block: 47*

Results for CN1C[C@@]23CN(C(=O)c4cnccn4)C[C@@H](C[C@@H]2S1(=O)=O)O3 ?
OTUD3 inh: 20; USP28 block: 18

What do the screens show for `COc1ncccc1-c1cn[nH]c1-c1ccsc1`?
OTUD3 inh: -2
